Source: PubChem BioAssay (NCI)
The panel holds about 83,000 compounds, 20% with a hit somewhere; the sample as a whole holds those more often.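 Note: values are percent growth. 100 is the growth of untreated cells, values between 100 and 0 indicate rising inhibition; between -100 and 0 indicates cell death.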 The source made the active and inactive calls. How the source made its calls: active means growth percent below 10; inactive means the rest.

Legend:
Assay in all cases: NCI-60 one-dose screen, 48 h (100 = growth as untreated, 0 = no growth, -100 = all killed)
Settings in all cases: 10 µM unless noted
MOLT-4 leukemia = test system: MOLT-4 leukemia
SR leukemia = test system: SR leukemia
RPMI-8226 leukemia = test system: RPMI-8226 leukemia
OVCAR-8 ovarian = test system: OVCAR-8 ovarian
OVCAR-5 ovarian = test system: OVCAR-5 ovarian
OVCAR-4 ovarian = test system: OVCAR-4 ovarian
SK-OV-3 ovarian = test system: SK-OV-3 ovarian
IGROV1 ovarian = test system: IGROV1 ovarian
OVCAR-3 ovarian = test system: OVCAR-3 ovarian
HS 578T breast = test system: HS 578T breast

Measured: growth

CCCCCCCC(=O)OCC(=O)[C@]1(O)Cc2c(O)c3c(c(O)c2[C@@H](OC2CC(N)C(O)C(C)O2)C1)C(=O)c1c(OC)cccc1C3=O (stereo not given in full)
active: MOLT-4 leukemia -93.1% | SR leukemia -67.1% | RPMI-8226 leukemia -73.6% | OVCAR-8 ovarian -95% | OVCAR-5 ovarian -73.9% | OVCAR-4 ovarian -72.1% | SK-OV-3 ovarian -58.5% | IGROV1 ovarian -66.8% | OVCAR-3 ovarian -100% | HS 578T breast -59.3%

ClCCN(CCCl)c1ccc(/C=N/Nc2ncnc3nc[nH]c23)cc1
active: SR leukemia 6.32%
inactive: MOLT-4 leukemia 26.3% | RPMI-8226 leukemia 91.9% | OVCAR-8 ovarian 80% | OVCAR-5 ovarian 124% | OVCAR-4 ovarian 80.3% | SK-OV-3 ovarian 82.6% | IGROV1 ovarian 28.3% | OVCAR-3 ovarian 98.5% | HS 578T breast 151%

CC(=O)[C@H]1CC[C@H]2[C@@H]3CC[C@H]4C[C@H](N)CC[C@]4(C)[C@H]3CC[C@]12C
inactive: MOLT-4 leukemia 61.7% | SR leukemia 32.3% | RPMI-8226 leukemia 58.9% | OVCAR-8 ovarian 90% | OVCAR-5 ovarian 82.7% | OVCAR-4 ovarian 84.1% | SK-OV-3 ovarian 109% | IGROV1 ovarian 81.6% | OVCAR-3 ovarian 74.5% | HS 578T breast 82%

COC(=O)N[C@H]1CCc2c(Br)c(OC)c(OC)c(OC)c2-c2ccc(SC)c(=O)cc21
active: MOLT-4 leukemia 3.15% | SR leukemia -9.73% | RPMI-8226 leukemia -3.46% | IGROV1 ovarian 9.6% | OVCAR-3 ovarian -40.5% | HS 578T breast 1.22%
inactive: OVCAR-8 ovarian 14.8% | OVCAR-5 ovarian 35.9% | OVCAR-4 ovarian 24.7% | SK-OV-3 ovarian 33.1%

COc1cc(/C=C\c2cc(OC)c(OC)c(OC)c2)cc(NS(=O)(=O)c2cccc(Cl)c2)c1OC
active: MOLT-4 leukemia 9.29% | OVCAR-3 ovarian -36.3%
inactive: SR leukemia 10.6% | RPMI-8226 leukemia 18.1% | OVCAR-8 ovarian 18.2% | OVCAR-5 ovarian 19.5% | OVCAR-4 ovarian 37.4% | SK-OV-3 ovarian 16.9% | IGROV1 ovarian 26.3% | HS 578T breast 45.4%

CCCCCCCCCCCCNC(c1ccccc1)C(O)c1ccccc1 (stereo not given)
active: SR leukemia -14.3%
inactive: MOLT-4 leukemia 61.7% | RPMI-8226 leukemia 18.3% | OVCAR-8 ovarian 67.9% | OVCAR-5 ovarian 92.9% | OVCAR-4 ovarian 10.5% | SK-OV-3 ovarian 95.8% | IGROV1 ovarian 53.7% | OVCAR-3 ovarian 83.8% | HS 578T breast 106%

COC(=O)CC12CC(NC(=O)c3csc([C@@H](C[C@H](C(C)C)N(C)C(=O)[C@@H](NC(=O)[C@H]4CCCCN4C)C(C)C)OC(C)=O)n3)(C1)C2
inactive: MOLT-4 leukemia 16.5% | SR leukemia 20.1% | RPMI-8226 leukemia 24.4% | OVCAR-8 ovarian 30.5% | OVCAR-5 ovarian 42.9% | OVCAR-4 ovarian 56.1% | SK-OV-3 ovarian 18.4% | IGROV1 ovarian 26.3% | HS 578T breast 45%
active: OVCAR-3 ovarian -34.3%

CC[C@H](C)[C@H](NC(=O)N[C@@H](C)c1ccccc1)C(=O)N(C)[C@H](C[C@@H](OC(C)=O)c1nc(C(=O)N[C@@H](Cc2ccccc2)C[C@H](C)C(=O)OC)cs1)C(C)C
active: SR leukemia 3.11% | OVCAR-3 ovarian -36.6% | HS 578T breast 0.903%
inactive: MOLT-4 leukemia 21.7% | RPMI-8226 leukemia 16.1% | OVCAR-8 ovarian 11.6% | OVCAR-5 ovarian 17.8% | OVCAR-4 ovarian 37.1% | SK-OV-3 ovarian 36.1% | IGROV1 ovarian 24.1%

CCOC(=O)[C@@H](C)C[C@H](Cc1ccccc1)NC(=O)c1csc([C@@H](C[C@H](C(C)C)N(C)C(=O)CNC(=O)[C@H]2CCCCN2C)OC(C)=O)n1
active: SR leukemia 7.72% | OVCAR-8 ovarian 9.59% | OVCAR-3 ovarian -17.4% | HS 578T breast 3.01%
inactive: MOLT-4 leukemia 19.7% | RPMI-8226 leukemia 15.4% | OVCAR-5 ovarian 32.1% | OVCAR-4 ovarian 46.4% | SK-OV-3 ovarian 21.9% | IGROV1 ovarian 33.4%

COc1cc(/C=C/[N+](=O)[O-])c([N+](=O)[O-])cc1OC
inactive: SR leukemia 12.6% | OVCAR-8 ovarian 17% | SK-OV-3 ovarian 103% | HS 578T breast 11.8%
active: MOLT-4 leukemia 7.83% | RPMI-8226 leukemia 4.37% | OVCAR-5 ovarian -3.45% | OVCAR-4 ovarian 6.43% | IGROV1 ovarian -15.6% | OVCAR-3 ovarian -91.7%

Fc1c[c-]c(-c2ccccn2)c(F)c1.[CH3-].[Pt+2].c1ccc([PH+](c2ccccc2)c2ccccn2)cc1
active: MOLT-4 leukemia 8.87% | SR leukemia -2.4% | RPMI-8226 leukemia -8.21% | OVCAR-5 ovarian -48.1% | OVCAR-4 ovarian -2.32% | SK-OV-3 ovarian 5.32% | IGROV1 ovarian -12% | OVCAR-3 ovarian -22.2% | HS 578T breast -1.24%
inactive: OVCAR-8 ovarian 10.3%

CC(C)CCC(=O)O[C@H]1CC[C@H]2[C@@H]3CCC4=CC(=O)CC[C@]4(C)[C@H]3CC[C@]12C
inactive: MOLT-4 leukemia 96% | SR leukemia 90.7% | RPMI-8226 leukemia 98.6% | OVCAR-8 ovarian 104% | OVCAR-5 ovarian 93% | OVCAR-4 ovarian 103% | SK-OV-3 ovarian 128% | IGROV1 ovarian 96.3% | OVCAR-3 ovarian 97.9% | HS 578T breast 86.9%

O=[N+]([O-])c1ccc([Se]C2CCCCC2Cl)c([N+](=O)[O-])c1 (stereo not given)
inactive: MOLT-4 leukemia 73.2% | SR leukemia 78.7% | RPMI-8226 leukemia 82.8% | OVCAR-8 ovarian 59.7% | OVCAR-5 ovarian 101% | OVCAR-4 ovarian 78.8% | SK-OV-3 ovarian 106% | IGROV1 ovarian 70.8% | OVCAR-3 ovarian 88.2% | HS 578T breast 22.2%
